Compounds without any hit were thinned out: in the full panel of roughly 83,000, 20% have a hit.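 How to read the values: 0–100, growth inhibition (40 = 60% inhibited); 0, no net growth; -100 to 0, cell death (-40 = 40% of starting cells died; -100 = all dead).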 A number with no mark means an inactive call. The source made the active and inactive calls. Rule for the calls: active = growth percent below 10; inactive = the rest.
Experiments:
Experiment in all cases: NCI-60 one-dose screen, 48 h (100 = growth as untreated, 0 = no growth, -100 = all killed)
Conditions in all cases: 10 µM
NCI-H23 lung = system: NCI-H23 lung
NCI-H226 lung = system: NCI-H226 lung
NCI-H322M lung = system: NCI-H322M lung
HOP-62 NSCLC = system: HOP-62 NSCLC
NCI-H460 lung = system: NCI-H460 lung
NCI-H522 lung = system: NCI-H522 lung
A549/ATCC NSCLC = system: A549/ATCC NSCLC
786-0 renal = system: 786-0 renal
COLO 205 colon = system: COLO 205 colon
DU-145 prostate = system: DU-145 prostate
K-562 leukemia = system: K-562 leukemia
MALME-3M melanoma = system: MALME-3M melanoma
MDA-MB-231 breast = system: MDA-MB-231 breast
RXF 393 renal = system: RXF 393 renal
SF-268 CNS = system: SF-268 CNS
SF-295 CNS = system: SF-295 CNS
SF-539 CNS = system: SF-539 CNS
UACC-257 melanoma = system: UACC-257 melanoma
M14 melanoma = system: M14 melanoma

Structure (SMILES) | growth (NCI-H23 lung) [%] | growth (NCI-H226 lung) [%] | growth (NCI-H322M lung) [%] | growth (HOP-62 NSCLC) [%] | growth (NCI-H460 lung) | growth (NCI-H522 lung) | growth (A549/ATCC NSCLC) | growth (786-0 renal) [%] | growth (COLO 205 colon) | growth (DU-145 prostate) [%] | growth (K-562 leukemia) | growth (MALME-3M melanoma) | growth (MDA-MB-231 breast) | growth (RXF 393 renal) | growth (SF-268 CNS) | growth (SF-295 CNS) [%] | growth (SF-539 CNS) | growth (UACC-257 melanoma) | growth (M14 melanoma)
COC(=O)c1cccc(Br)c1 | 102 | 106 | 97.5 | 92 | 109% | 102% | 116% | 110 | 121% | 111 | 121% | 111% | 111% | 146% | 108% | 102 | 98.7% | 112% | 101%
Oc1ccc2c(c1)OCC1(O)Cc3cc(O)c(O)cc3C21 (stereo unspecified) | 86.9 | 98.2 | 103 | 82.2 | 112% | -34.1% (active) | 93.7% | 95.2 | 165% | 99.1 | 20.7% | 88.8% | 93.2% | 89.1% | 96.8% | 97.1 | 91.7% | 96.6% | 90.6%
Nc1nc(N)c(N=Nc2ccc(C(=O)O)cc2)c(N)n1 | 99.6 | 108 | 104 | 106 | 117% | -5.11% (active) | 51.8% | 107 | 117% | 111 | 108% | 106% | 107% | 113% | 107% | 104 | 101% | 30.9% | 98.4%
Cc1c(O)cccc1O | 106 | 93.4 | 90.3 | 92 | 114% | 73.1% | 122% | 102 | 116% | 124 | 88.2% | 156% | 96.5% | 77.7% | 112% | 98.2 | 103% | 108% | 105%
COc1cc2nc3cc([N+](=O)[O-])ccc3c(Cl)c2cc1OC | 98.6 | 56.3 | 103 | 111 | 109% | 70.7% | 95.7% | 104 | 112% | 103 | 98.8% | 94.5% | 99.4% | 120% | 99.8% | 103 | 96.4% | 93.1% | 96.6%
CCCC[P+](c1ccccc1)(c1ccccc1)c1ccccc1 | 44.4 | 67 | 95.1 | 80.2 | 53.4% | 39.6% | 53.7% | 98.9 | 32.2% | 62.5 | 24.4% | 41% | 84.3% | 102% | 67.2% |  | 64.5% | 17% | 54.9%
NCC(=O)CCC(=O)O | 93.8 | 99.2 | 107 | 99.1 | 115% | 107% | 99.1% | 103 | 116% | 121 | 109% | 101% | 107% | 98.3% | 101% | 106 | 110% | 105% | 113%
N#C/C(=C\c1cc(O)c(O)c(O)c1)C(N)=O | 102 | 108 | 110 | 97.2 | 110% | 76.5% | 105% | 94.6 | 104% | 93.6 | 71.9% | 115% | 102% | 99.6% | 107% | 87.7 | 94% | 105% | 92.2%
NCCC(=O)c1ccc(Cl)cc1 | 99.8 | 112 | 102 | 91 | 107% | 100% | 111% | 105 | 106% | 108 | 98.1% | 109% | 110% | 114% | 100% | 105 | 104% | 101% | 102%
O=c1cc(-c2ccccc2)[nH]c(=S)[nH]1 | 101 | 103 | 97.6 | 108 | 108% | 89.3% | 104% | 97.5 | 119% | 104 | 96.2% | 83.5% | 103% | 108% | 92.1% | 188 | 102% | 109% | 102%
CC(=O)Nc1ccc(NC(C)=O)c2c1C(=O)c1ccccc1C2=O | 89.5 | 81.7 | 89.1 | 81.9 | 102% | 89.3% | 96.2% | 91 | 87.6% | 96 | 91.4% | 86.1% | 59.7% | 108% | 95.9% | 99.8 | 92.3% | 110% | 101%
N#CC1(Nc2ccc3c4c(cccc24)CC3)CCCCC1 | 93.5 | 81.8 | 85.1 | 92.9 | 105% | 63.3% | 95% | 106 | 94.7% | 103 | 89.7% | 93.1% | 99.8% | 89.8% | 97% | 98.8 | 108% | 92.9% | 113%
O=c1cc(-c2ccccc2)oc2c1ccc1ccccc12 | 85.2 | 86.3 | 96 | 99.5 | 97.1% | 79.3% | 73.6% | 99.4 | 85.8% | 102 | 102% | 146% | 88.4% | 90.8% | 101% | 98 | 81.2% | 97.3% | 98.9%
COc1ccc(C)cc1OC | 96.4 | 98.8 | 88.8 | 102 | 107% | 104% | 96.9% | 105 | 113% | 99.6 | 92.9% | 97% | 107% | 117% | 98.4% | 95.7 | 109% | 93.9% | 115%
O=C1Cc2cc(O)ccc2O1 | 111 | 103 | 94.5 | 101 | 111% | 88.4% | 98.7% | 103 | 117% | 118 | 96.6% | 92.5% | 106% | 114% | 106% | 160 | 101% | 103% | 98.9%
CCN(CC)CCCC(C)Nc1ccnc(/C=C/c2ccc(Cl)cc2)c1 (stereo unspecified) | 67.4 | 62.6 | 21.3 | 38.4 | 9.3% (active) | -38.6% (active) | 9.38% (active) | 45.2 | -64.4% (active) | 49.6 | 0.277% (active) | -60.6% (active) | -28.3% (active) | -61.8% (active) | 9.89% (active) |  | -69.2% (active) | -77.7% (active) | -85.9% (active)
NC(=O)NC(=O)c1ccc(Cl)cc1 | 103 | 102 | 94.3 | 94.4 | 108% | 79.5% | 108% | 99.6 | 105% | 116 | 101% | 92% | 48.2% | 131% | 113% | 112 | 104% | 107% | 96.1%
